# Bioassay records deposited in PubChem BioAssay by Johns Hopkins Ion Channel Center.
# Shown are actives, neighbours in structure and some others; about 1.6% of the full set was active somewhere.
# KCNQ2 inh – inhibitors of rat KCNQ2 potassium channel; AID 2156; B-score at 10 µM; CHO-K1 KCNQ2, FluxOR thallium flux, 20 min; stronger effect = lower value; O88943; 310,000 tested, 1.1% active;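 active = fluorescence ratio B-score at most minus 3 library SDs, with starting brightness B-score within 2 library SDs, cut at about -5.5 in these data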
# Target sequence (O88943 whole entry, looked up): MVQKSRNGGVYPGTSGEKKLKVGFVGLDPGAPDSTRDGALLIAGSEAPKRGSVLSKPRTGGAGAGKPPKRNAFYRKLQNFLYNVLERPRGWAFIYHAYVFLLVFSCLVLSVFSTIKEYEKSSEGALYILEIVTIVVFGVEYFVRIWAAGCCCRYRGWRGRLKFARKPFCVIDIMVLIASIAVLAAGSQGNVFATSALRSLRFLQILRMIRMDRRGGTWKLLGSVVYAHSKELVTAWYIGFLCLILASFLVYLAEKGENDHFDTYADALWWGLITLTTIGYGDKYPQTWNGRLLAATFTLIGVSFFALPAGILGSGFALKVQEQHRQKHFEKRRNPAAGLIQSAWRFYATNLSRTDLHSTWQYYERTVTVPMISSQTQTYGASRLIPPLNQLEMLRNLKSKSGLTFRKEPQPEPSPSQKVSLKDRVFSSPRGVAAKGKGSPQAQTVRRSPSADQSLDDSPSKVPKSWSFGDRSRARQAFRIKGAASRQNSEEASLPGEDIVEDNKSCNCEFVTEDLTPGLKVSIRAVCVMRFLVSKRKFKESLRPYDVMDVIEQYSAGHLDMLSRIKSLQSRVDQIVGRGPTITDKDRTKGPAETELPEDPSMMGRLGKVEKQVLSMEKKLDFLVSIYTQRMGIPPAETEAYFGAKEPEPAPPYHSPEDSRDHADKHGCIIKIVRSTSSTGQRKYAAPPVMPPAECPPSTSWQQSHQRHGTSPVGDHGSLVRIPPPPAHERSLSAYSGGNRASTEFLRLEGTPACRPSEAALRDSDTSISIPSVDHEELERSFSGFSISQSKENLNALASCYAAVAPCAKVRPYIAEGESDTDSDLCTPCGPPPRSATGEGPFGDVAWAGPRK
# KCNQ2 enhance – enhances the rat KCNQ2 potassium channel. O88943. CHO-K1 KCNQ2, FluxOR thallium flux fluorescence; stronger effect = higher value. B-score at 10 µM. 310,000 tested, 0.54% active. AID 2239;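 active = fluorescence ratio B-score at least 3 SD of library B-scores, with initial fluorescence B-score within 3 of them, cut at about 5.3 in these data; same plate scores as AID 2156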;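 also: B-score of peak minus minimum over baseline fluorescence ratio after K+ and Tl+ stimulus; positive B-score means potentiation of KCNQ2 with more thallium influx and brighter signal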
# Starred values were filed as active, the others as inactive; i = inactive; / = not tested or not shown.
SMILES,KCNQ2 inh,KCNQ2 enhance
CC1(C)CC(C(CCN(Cc2ccccc2)C(=O)c2ccco2)c2ccc(F)cc2)CCO1 (centres undefined),i,/
CCN(CCNC(=O)C1CCN(Cc2nc(-c3ccc(Cl)cc3)oc2C)CC1)c1ccccc1,-6.86*,-6.86
CCCCCNc1nc(NCCCO)c(C#N)c2c1CN(C)CC2,i,1.83
CS(=O)(=O)N(CC(=O)N1CCCC1)c1cccc(F)c1,i,1.15
O=c1cc(CN2CCN(C/C=C/c3ccccc3)CC2)c2cc(O)c(-c3ccccc3)cc2o1,i,0.92
COC(=O)c1cn(Cc2cc(OC)ccc2OC)cc(F)c1=O,i,0.73
O=C(Nc1cccc(C(=O)O)c1)/C(=C\c1ccc2c(c1)OCO2)NC(=O)c1ccccc1Cl,i,/
Cc1c(CN2CCC(n3nccc3NC(=O)C3CC3)CC2)[nH]c2ccccc12,i,0.6
CCCCc1ncc(CN2CCC(CC3CCCCO3)(C(=O)OCC)CC2)[nH]1 (centres undefined),i,0.83
CCN(CC(=O)Nc1ccccc1OC)C(=O)CCOc1ccc(C(C)(C)C)cc1,-6.29*,-6.29
CC1(C)Nc2ccccc2N(Cc2ccc([N+](=O)[O-])cc2)C1=O,i,/
O=C1CC(=C(c2ccccc2)c2ccccc2)C(=O)N1CCCN1CCN(c2cccc(Cl)c2)CC1,i,/
Cc1cc(Br)ccc1NC(=O)CN(C)C(=O)c1cc([N+](=O)[O-])ccc1N1CCOCC1,-6.46*,-6.46
COc1cccc(-n2c(SCC(=O)NCc3cccs3)nc3ccccc3c2=O)c1,i,/
O=C(Nc1ccccc1)C1Cc2ccccc2CN1C(=O)c1ccco1 (centres undefined),i,/
CC(OC(=O)Cc1ccc(Br)cc1)C(=O)NC1CCCCC1C (centres undefined),i,1.44
CN1CCN(/N=C/c2c3ccccc3c(Cl)c3ccccc23)CC1,-7.08*,-7.08
O=C(CSc1nnc(COc2cccc3ccccc23)o1)N1c2ccccc2CCc2ccccc21,-8.4*,-8.4
COc1cc(NC(=S)NCCc2ccccc2)c(OC)cc1NC(=O)C(C)C,-5.84*,-5.84
CCOc1ccc2nc(NC(=O)C34CC5CC(CC(NC(C)=O)(C5)C3)C4)sc2c1,i,/
CCN(CC)CC(=O)NC12CC3CC(CC(C3)C1)C2,i,/
O=C(CCc1nnc(-c2ccsc2)o1)NCc1ccccc1OC(F)(F)F,-6.34*,-6.34
O=C(NC(=S)Nc1nc2c(s1)CCCC2)c1ccccc1,i,3.86
C=CCn1cnc2c(c1=O)c1nc3ccccc3nc1n2/N=C/c1cc(OC)c(OC)c(OC)c1,-7.86*,-7.86
Cc1cccc(C(=O)Nc2nnc(S(=O)(=O)N3CCC(C)CC3)s2)c1,i,1.42
SMILES,KCNQ2 inh,KCNQ2 enhance
O=C(c1ccccc1)N1CCN(c2ccc(Cl)cc2)CC1,i,/
CCCCCCOC1(c2ccccc2)OC(=O)c2ccccc21 (centres undefined),i,/
O=c1cc(CN2CCN(S(=O)(=O)c3ccc4c(c3)OCCO4)CC2)c2ccc(O)cc2o1,-5.59*,-5.59
CCn1cnc2sc(C(=O)Nc3ccccc3OC)c(C)c2c1=O,i,/
COc1ccc(NC(=O)Cc2ccccc2)cn1,i,/
O=C(NCc1cccs1)C1CCCN(C(=O)Nc2ccccc2)C1 (centres undefined),i,1.61
NCC(O)COCCC12CC3CC(CC(C3)C1)C2 (centres undefined),i,/
Cc1ccc(C)c(OC(=O)c2cccc(S(=O)(=O)N3CCN(C)CC3)c2)c1,i,/
O=C(Nc1cccc(S(=O)(=O)N2CCCCC2)c1)c1ccc([N+](=O)[O-])o1,i,8.51*
NC(=O)C1CCN(C2=C(Cl)C(=O)c3ccccc3C2=O)CC1,-12.2*,-12.2
CSc1ccc(S(=O)(=O)NCCOc2ccccc2C)cc1,i,/
N#Cc1cccc(C(=O)Nc2cccc(S(=O)(=O)N3CCCC3)c2)c1,i,0.65
O=C(Nc1ccc(-n2cnnn2)cc1)C1CCC1,i,/
CCOC(=O)c1oc2ccccc2c1NC(=O)CCl,i,/
c1ccc(-c2cc3c(N4CCN(c5ccccc5)CC4)ncnc3s2)cc1,-7.71*,-7.71
COCCn1c(SCC(=O)N2CCCc3ccccc32)nc2ccccc2c1=O,-6.72*,-6.72
COc1ccc(CN(C)C(c2ccccc2)c2nnnn2-c2ccccc2C)c(OC)c1C (centres undefined),-6.04*,-6.04
Fc1cccc(Cl)c1CSc1nnc(CNc2ccccc2)o1,i,/
Cn1c(Cc2cccs2)nnc1SCC(=O)Nc1ccc(F)cc1F,i,/
O=C(Nc1ccccc1)Nc1ccc(Cl)nc1Cl,i,0.13
COC1(OC)N=C(N)C2(C#N)C(c3ccc(F)cc3)C12C#N (centres undefined),i,1.82
O=C(Nc1cccc(C(F)(F)F)c1)c1cccnc1,i,1.83
CCCC1S/C(=N/N=C/c2ccc(OC)cc2)N(Cc2ccccc2)C1=O (centres undefined),-6.15*,-6.15
COC(=O)CSc1nnc(CNc2ccc(Cl)cc2)n1-c1ccccc1,-5.75*,-5.75
Cc1cc(F)ccc1S(=O)(=O)N1CCCOC1CNC(=O)C(=O)NCc1ccccn1 (centres undefined),i,/
SMILES,KCNQ2 inh,KCNQ2 enhance
Cc1ccccc1C(=O)NC1CCN(CC(=O)NC2CCCCC2)CC1,i,0.51
CCCc1nc2oc3c(Cl)ncnc3c2c2c1CCCC2,i,0.39
COCCCNC(=S)N(CCO)Cc1cc2cc3c(cc2[nH]c1=O)OCO3,i,0.2
CSc1nc(NNC=O)cc(Oc2ccc(NC(C)=O)cc2)n1,i,0.43
O=C(NCCC(=O)N1CCc2ccccc21)c1ccccc1Cl,i,/
O=C(OCc1nnc(-c2ccc(Cl)cc2)o1)c1ccncc1,i,/
COc1cccc(C(=O)N2CCn3c2nc2ccccc23)c1,-8.71*,-8.71
COc1ccc(CC(=O)NC2CCS(=O)(=O)C2)cc1 (centres undefined),i,0.68
Cc1onc(-c2ccccc2)c1C(=O)OCC(=O)Nc1ccc2c(c1)OCO2,i,/
O=C(Nc1cc(C(F)(F)F)ccc1N1CCOCC1)C1Cc2ccccc2CN1C(=O)c1ccco1 (centres undefined),-6.45*,-6.45
CC1CC(C)CN(S(=O)(=O)CCNC(=O)c2ccc3c(c2)OCO3)C1 (centres undefined),i,0.6
CCC1=NN(C(=O)c2ccc([N+](=O)[O-])cc2)C(O)(c2ccccc2)C1 (centres undefined),i,2.11
O=C(CS(=O)(=O)Cc1ccccc1)N1CCN(c2ccccc2F)CC1,i,0.52
